The campaign covered roughly 65,000 compounds. About 450 (0.69%) were called active. Many of the other results were omitted from the sample, so actives are more common in it than they were. Unmarked numbers belong to inactive results.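 Rule for the calls: active = activation above a set limit, the screen-wide mean activation plus 3 SD (cut at about 8.5% in these data); inactive = the rest.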 Where a SMILES comes first, the peptide text is derived from it. The star is where a group is joined. Bz = O=C(c1ccccc1)*

These results are taken from PubChem BioAssay AID574 (The Scripps Research Institute Molecular Screening Center, 2007).

For the test, the target named is 5-hydroxytryptamine receptor 1E (Homo sapiens) (UniProt P28566). Put plainly: activation of human serotonin 5HT1E receptor – cell-based, HTS, primary screen (AID 574).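 Note: 100% = positive control agonist at 1 µM giving full maximal response.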 The note with it: CHO 5-HT1E Ga15 NFAT-bla reporter, FRET; at 6 µM; stronger effect = higher value; 0% DMSO wells, 100% control agonist wells.
5-hydroxytryptamine receptor 1E (Homo sapiens), sequence (P28566 whole entry, looked up): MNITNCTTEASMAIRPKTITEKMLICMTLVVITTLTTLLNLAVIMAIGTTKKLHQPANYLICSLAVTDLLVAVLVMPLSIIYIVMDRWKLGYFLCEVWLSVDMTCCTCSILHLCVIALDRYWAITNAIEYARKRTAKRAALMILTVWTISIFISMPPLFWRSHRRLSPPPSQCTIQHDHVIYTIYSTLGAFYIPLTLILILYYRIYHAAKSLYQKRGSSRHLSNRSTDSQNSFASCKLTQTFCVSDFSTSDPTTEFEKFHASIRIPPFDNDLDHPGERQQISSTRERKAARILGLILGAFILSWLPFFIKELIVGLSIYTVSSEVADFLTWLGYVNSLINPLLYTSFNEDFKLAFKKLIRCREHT
In the case of `Cc1cc(=O)oc(C)c1C(=O)NCc1ccc(F)cc1`, the activation was -0.2%.

For the compound `C=CCn1c(N)c(S(=O)(=O)c2cccs2)c2nc3ccccc3nc21`, the activation is 0.2%.

For the compound `Cc1oc(-c2cccc(Cl)c2)[n+]([O-])c1C`, the activation is 0.2%.

Regarding `O=C(Nc1ccccc1)N(Cc1cccnc1)Cc1ccco1`, the activation is 10.7% (active).

For `N#Cc1c(/N=C/N2CCCC2)oc(-c2ccccc2)c1-c1ccccc1`, the activation was 0.2%.

Turning to `C=CCn1c(COc2ccccc2)nnc1SCC(=O)NCC(=O)OCC`, the activation was -0.3%.

In the case of `CC(=O)c1cccc(NC(=O)N2CCCC2C(=O)NCCC(C)C)c1` (stereo not drawn), the activation was -0.1%.

As to `COc1cccc(OC)c1C(=O)Nc1nnc(C(C)C)s1`, the activation is -0.1%.

Consider `COCCNC(=O)Cn1cc2c(n1)CCCCC2`, for which the activation is -0.1%.

Regarding `COc1ccccc1CNC(=O)Cn1cc2c(n1)CCCC2`, the activation is -0.6%.

For `c1n[nH]c(NCc2ccc3c(c2)OCO3)n1`, the activation is -0.5%.

For `CCc1c(C)nc(N)n2c(SCC(=O)N3CCN(c4ccccc4)CC3)nnc12`, the activation is -0.4%.

Take `O=C(Nc1ccccc1C(=O)N1CCOCC1)C1CCC(=O)N1C1CCCC1` (stereo not drawn): the activation is 0.6%.

On to `COCCCNC(=O)C1CC(=O)N(c2ccc(C)cc2)C1` (stereo not drawn), for which the activation is -1.2%.

For the compound `Cc1ccc(N(C(=O)CC2NC(=O)NC2=O)C2(C(=O)NC3CCCC3)CCCCC2)cc1` (stereo not drawn), the activation is -0.5%.

In the case of `C=CCn1c(N)c(C(=O)OCC(C)C)c2nc3ccccc3nc21`, the activation is 0.4%.

Consider `CCOc1ccc(C(CC(=O)O)NC(=O)COc2ccccc2)cc1` (stereo not drawn), for which the activation was -1.3%.

`O=C(NC1CCCC1)c1ccc(Br)s1`: the activation is -1.5%.

With `CC(=O)c1c(N)n(C)c(=O)n(C)c1=O`, the activation is 22.1% (active).

For `COc1ccccc1C(=O)C(O)c1ccccc1OC` (stereo not drawn), the activation is -0.2%.

For `CC1(C)CN=C(N2CCN(c3ncnc4sc5c(c34)CCCC5)CC2)S1`, the activation was -0.6%.

Regarding `CCC(C)Sc1nc2c(c(=O)[nH]c(=O)n2C)n1CC(O)COc1cccc2ccccc12` (stereo not drawn), the activation was 1.1%.

`O=C(O)CN(Cc1ccco1)S(=O)(=O)c1ccc(F)cc1`: the activation is 0%.

Regarding `Cc1cc(C)nc(SCc2nnc(SCC(=O)Nc3ncc(C)s3)n2Cc2ccco2)n1`, the activation was 0.8%.

Consider `Cc1cc(C)c(C)c(S(=O)(=O)Nc2ccc(O)cc2)c1C`, for which the activation is -0.5%.

For the compound `O=C(OC1CCOC1=O)c1ccc(-c2nc3ccccc3s2)s1` (stereo not drawn), the activation was -0.6%.

Consider `O=C(Nc1cccc2c1CCCC2)C1CCN(C(=O)NC2CCCCC2)CC1`, for which the activation was -1.2%.

As for `CCn1c(=N)c(S(=O)(=O)c2ccc(F)cc2)cc2c(=O)n3ccccc3nc21`, the activation is 4.4%.

On to `O=C(O)C1CCN1C1CCCCC1` (stereo not drawn), for which the activation is -0.7%.

Regarding `Cc1nnc(SCC(=O)N2CCc3ccccc32)n1-c1ccccc1`, the activation is -0.4%.

Turning to `C=C(C)CSc1nc(N)c2c3c(sc2n1)CCC3`, the activation was 0.3%.

As to `FC(F)(F)c1cc(-c2cccs2)nc(NCc2ccco2)n1`, the activation was -1.9%.

Consider `Cc1ccc(-n2nc3c(c2NC(=O)c2ccc4c(c2)OCO4)CSC3)c(C)c1`, for which the activation was -0.1%.

Regarding `COc1cccc(OCCOc2cccc(/C=N/n3cnnc3)c2)c1`, the activation is -0.3%.

As to `CCOC(=O)c1sc(N(Cc2ccccc2)C(=O)CN2C(=O)CN(C)C2=O)nc1C`, the activation was 0.8%.

With `O=C(NC1(C(F)(F)F)N=C2SCCN2C1=O)c1ccco1` (stereo not drawn), the activation is -0.1%.

`CC1CCCC(C)N1CCCNC(=O)c1cc2c(=O)n(C)c3ccccc3c2n1C` (stereo not drawn): the activation is 0.8%.

`Cc1nc2ccccc2c2oc(C(=O)NCCCN3CCC(C)CC3)cc12`: the activation was -0.7%.

For the compound `O=C(CCn1c(=O)[nH]c2ccccc2c1=O)NCCCN1CCN(c2cccc(Cl)c2)CC1`, the activation is 11.7% (active).

For `N#Cc1nc(Cc2cccc3ccccc23)oc1NCc1ccc2c(c1)OCO2`, the activation was 10.4% (active).

With `CC(C)OCCCNC(=O)CNC(=O)c1cccs1`, the activation was 1.3%.

Regarding `Cc1ccc(C(=O)NCCNS(=O)(=O)c2ccccc2)cc1`, the activation was -1.7%.

Regarding `O=C(NC(Cc1ccccc1)C(=O)N1CCCC1C(=O)O)c1ccccc1` (stereo not drawn) (Bz-Phe-Pro-OH; configuration not given here), the activation was -0.4%.

As to `CCOc1ccc(-c2nnn(CC(=O)N3CCN(c4ccc(OC)cc4)CC3)n2)cc1OCC`, the activation is -1.1%.

`Cn1nc(-c2ccc(N3CCOCC3)c(NC(=O)c3ccccc3)c2)c2ccccc2c1=O`: the activation was -1%.

`O=C(CCCn1c(=O)[nH]c2cc(Cl)ccc2c1=O)NCCN1CCN(c2ccccc2)CC1`: the activation is 1%.

As for `CCOC(=O)C1(c2ccccc2)NC(c2ccc(N(C)C)cc2)C2C(=O)N(C)C(=O)C21` (stereo not drawn), the activation is 0.7%.

Regarding `Cc1ccc(C(C(=O)NCc2ccco2)N(CC2CCCO2)C(=O)Cn2nnc3ccccc32)cc1` (stereo not drawn), the activation is 0.3%.

On to `CCCC1C(c2ccccc2)C(C#N)(C#N)C2(C#N)CC1(N)NC2=O` (stereo not drawn), for which the activation was 0.5%.

As for `O=C(O)CC(Cn1cnnn1)c1ccccc1` (stereo not drawn), the activation was 1.2%.

With `CN(C)CCNC(CC(=O)Nc1ccc(Cl)c(Cl)c1)C(=O)O` (stereo not drawn), the activation is 0.3%.

Take `O=C(c1cccc(C(=O)N2CCN(c3ccc(F)cc3)CC2)c1)N1CCN(c2ccc(F)cc2)CC1`: the activation was 0.7%.

On to `O=C(CN1CCN(CC(=O)Nc2ccc3c(c2)OCO3)CC1)Nc1ccc(F)cc1`, for which the activation is -0.7%.

Turning to `CC(=O)N1CCN(c2cccc(C)c2C)CC1`, the activation is 0.3%.

For `O=C(OCc1nnc(-c2ccccc2)o1)c1ccc2c(c1)C(=O)N(CCc1ccccc1)C2=O`, the activation was 0.4%.

Take `Cc1ccc(C(=O)COc2cccc(NC(=O)c3ccco3)c2)cc1`: the activation is 0.2%.

Consider `Cc1ccc(S(=O)(=O)N2C3C=CC(C3)C2C(=O)O)cc1` (stereo not drawn), for which the activation was -0.4%.

`CC1Cc2ccccc2N1C(=O)Cn1cnc2ccccc2c1=O` (stereo not drawn): the activation was -0.8%.

Take `COc1ccc(/C(O)=C2/C(=O)C(=O)N(c3nc(C)c(C)s3)C2c2ccco2)cc1` (stereo not drawn): the activation was 0.5%.

`CCc1c(C)sc(NC(=O)c2ccc(Br)o2)c1C(=O)OC`: the activation is 0.2%.

Take `CCCS(=O)(=O)N1CCCC(C(=O)NCc2ccco2)C1` (stereo not drawn): the activation was 0.6%.

With `CN(C)c1ccnc2sc3c(=O)n(Cc4ccccc4)cnc3c12`, the activation is 0.2%.

On to `CCOc1c(OC)cc(C2C(C#N)=C(N)Oc3n[nH]c(-c4ccncc4)c32)cc1OC` (stereo not drawn), for which the activation is 0.7%.
